Assay outcomes as filed in PubChem BioAssay.
In the library only some 6.5% were active in any assay of this set; here they are far more common.
A340 absorber: compounds absorbing at 340 nm | compound absorbance at 340 nm, fold over control | fold change at 10 µM | 65,000 tested, under 10 active | AID 708;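 active = at 10 µM dose, initial 340 nm absorbance at least 2 fold that of control wells; inactive = change under 2 fold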;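 note: initial absorbance extrapolated from kinetic A340 decline of NADH oxidation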
DPM-DC inhibit: S. pneumoniae DPM-DC inhibition; AID 556; actives 0.49% (n = 65,000); calls only at 10 µM; purified DPM-DC, PK/LDH coupled NADH fluorescence;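 active = the 320 compounds with the highest percent inhibition in the single-dose primary screen, excluding strongly autofluorescent ones, cut at about 32% in these data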;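 note: kinetic rate of NADH fluorescence loss reporting ADP formed by the decarboxylase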
NADH enzymes: inhibitors of enzymes used to reach an NAD/NADH endpoint; coupled PK/LDH NADH assays, four targets; IC50, µM (highest dose often 10 µM), inactives show at the highest dose inhibition; actives 0.02% (n = 65,000); AID 774;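 active = single-dose screening hits from any of four coupled enzyme assays that gave an IC50 when retested across doses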;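 note: the DPM-DC format reads NADH fluorescence rather than 340 nm absorbance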
MK inhibit: blocks S. pneumoniae mevalonate kinase; purified MK, PK/LDH-coupled NADH absorbance 340 nm; inhibition, % at 10 µM; actives 0.48% (n = 65,000);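 active = ranked among the strongest by inhibition in the single 10 µM screen, a fixed top-ranked set picked for dose follow-up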
PMK inhibit: blocks S. pneumoniae phosphomevalonate kinase | inhibition, % at 10 µM | AID 539 | actives 0.49% (n = 65,000) | purified PMK, PK/LDH-coupled NADH absorbance 340 nm;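 active = top-ranked compounds by inhibition in the single 10 µM screen, taking a fixed number of the strongest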;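 note: 0% = full reaction with DMSO carrier and 100% = background rate without enzyme reaction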
Fluor 339 460: intrinsic fluorescence of library compounds, ex339/em460 – biochemical, MLSMR library, data from DPM-DC assay, artefact control, profiling panel; compound autofluorescence, ex339/em460 nm, NADH buffer; stronger effect = higher value; 1 = no-compound wells, NADH background; actives 5.5% (n = 65,000); AID 709; fluorescence fold increase at 10 µM;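 active = at 10 µM, mean starting fluorescence two-fold or more over control wells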;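 note: signal is the first read of a kinetic run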
* = called active by the depositor; i = inactive; / = no result shown; + = active, no number.

SMILES	A340 absorber	DPM-DC inhibit	NADH enzymes	MK inhibit	PMK inhibit	Fluor 339 460
CN(C)C(=O)N1CCC(C(=O)NCc2cccs2)CC1	1	+	22%	0	22	0.58
CC(Oc1ccc(Cl)cc1Cl)C(=O)Nc1ccc2oc(-c3ccncc3)nc2c1 (stereo not drawn)	1	/	9%	12	5	3.8*
Cc1nn2c(N3CCCC3)cc(C(C)C)nc2c1-c1ccccc1	1	i	5%	6	6	2.1*
Cc1cccc2cc(CN(Cc3ccc(F)cc3)C(=O)N(C)C)c3nnnn3c12	1	i	5%	0	16	1
Cc1ccc(-n2c(Cc3cccn3C)nnc2SCC(=O)NCc2ccco2)cc1	1	i	5%	7	7	1.2
COc1ccc(C2(C)NC(=O)N(Cc3cc(Cl)cc4c3OCOC4)C2=O)cc1OC (stereo not drawn)	0.9	i	13%	7	31*	1.1
CCCN(CCC(=O)Nc1ccccc1F)CC1CC1	1	i	10%	4	6	1.1
Cc1ccc2oc(=O)c3cc(C(=O)N4CCN(C(=O)c5ccco5)CC4)sc3c2c1	1.2	i	5%	4	7	1.3
CC(=O)Nc1nc2n(n1)C(c1ccc(Cl)cc1)C=C(C)N2 (stereo not drawn)	1	/	10%	0	20	4.9*
CCCn1c2c(c(O)c(C(=O)Nc3ccc(OC)cc3)c1=O)CCCC2	1.1	i	3%	5	4	1.5
COCCn1cc(C(=O)NCCCN2CCC(C)CC2)c2c3ccccc3n(C)c2c1=O	1	+	8%	0	15	2.5*
Clc1ccc(-c2nnc3ccccn23)cc1	1	i	10%	16	8	1.2
N#Cc1nc(-c2ccc(OCc3ccccc3Cl)cc2)oc1NCCCn1ccnc1	1.1	i	1%	2	0	2.3*
CCN(CC)CCNc1ncnc2c1[nH]c1ccc(OC)cc12	1.1	/	5%	6	4	2.4*
CCOC(=O)CNC(=O)C(=O)c1c(O)[nH]c2ccccc12	1.1	i	9%	10	16	1.1
O=C(NCC(=O)N(Cc1ccco1)C(C(=O)NC1CCCC1)c1cccnc1)c1cccs1 (stereo not drawn)	1	i	1%	0	2	1.1
CC1CCN(CCCNC(=O)c2n[nH]c(=O)c3ccccc23)CC1	1.1	i	1%	2	0	1.1
Cc1nn(Cc2ccccc2)c2c1C(c1ccncc1)C(C#N)=C(N)O2 (stereo not drawn)	0.98	i	4%	8	31*	1.1
CN(C)CCCNc1oc(-c2ccc(Cl)cc2)nc1C#N	1	/	7%	7	6	4.8*
CC1(C)Cc2cccc(OCC(=O)N3CCN(S(=O)(=O)c4ccccc4F)CC3)c2O1	1	i	7%	1	21	1.1
CCOC(=O)C1CCCN(c2ncnc3c2[nH]c2cccc(OC)c23)C1 (stereo not drawn)	1.1	/	8%	4	12	3.7*
Cc1ccc(-c2cn3nc(C)c(C)nc3n2)cc1	1	/	4%	8	12	2.9*
CCC1CCCCN1CCCNC(=O)CNC(=O)Cn1ccc2ccccc2c1=O (stereo not drawn)	1.1	i	5%	8	8	1.1
Cc1cc2n(c1)CCn1c(C)ccc1-2	1.1	i	3%	2	0	1.4
O=c1oc2ccccc2c(N2CCCCC2)c1CN1CCCCC1	1	i	2%	14	5	1
SMILES	A340 absorber	DPM-DC inhibit	NADH enzymes	MK inhibit	PMK inhibit	Fluor 339 460
CCOc1ccc(-c2nnc(-c3ccco3)o2)cc1OCC	1	/	11%	12	10	3.7*
OCCNc1ncnc2c1c(-c1ccccc1)c(-c1ccccc1)n2Cc1ccco1	0.99	+	6%	0	5	1.4
Cc1ccc(-c2nc(C#N)c(N3CCCCC3)o2)cc1	1.1	/	1%	0	1	2.2*
CCN(CC)CCCNc1oc(-c2cccc(Cl)c2)nc1C#N	1	/	5%	15	16	3*
c1nc2sc3c(c2c2nnnn12)CCC3	1	/	10%	8	12	2.1*
Cn1c(C(=O)NCCCN2CCN(c3ccc(F)cc3)CC2)cc2c(=O)n(C)c3ccccc3c21	0.99	i	2%	7	9	1.1
CCc1cc2c(CN3CCN(CC)CC3)cc(=O)oc2cc1O	1.1	/	5%	1	8	3.8*
Nc1cc(C2CCCC2)nn1-c1ccccc1	1	i	2%	6	0	1.1
Cc1cccc(NC(=O)c2cc(-c3ccco3)nc3ccccc23)n1	1.1	/	4%	1	6	4.9*
CCS(=O)(=O)N1CCC(C(=O)NCCc2ccc(C)cc2)CC1	0.99	i	3%	0	24	1.1
CCOc1ccccc1-c1nc(C(N)=O)c2[nH]c(=O)n(-c3ccccc3)c2n1	1.1	i	8%	0	11	3*
CCN1CCn2c3c(c4cc(Cl)ccc42)CCCC31 (stereo not drawn)	1	i	7%	9	11	1.2
COC(=O)c1c(C#N)c(N)nc2c1CCC2	1	/	3%	11	3	3*
Cc1cccc(NC(=O)C2CCN(c3nc(C)cc(C)n3)CC2)c1	0.98	i	2%	2	4	1.3
Brc1ccc(-c2cnc(-c3cccs3)o2)cc1	1.1	/	5%	2	7	5*
Cc1ccc2[nH]c3c(c2c1)CCc1cn[nH]c1-3	0.99	i	6%	3	12	1.8
Cc1c(C(=O)NCC2CCCO2)oc2ccc3c(c12)C(=O)CC(C)(C)O3 (stereo not drawn)	1	i	13%	4	13	3*
CC(C)OCCCNC(=O)c1c(N)n(/N=C/c2ccccn2)c2nc3ccccc3nc12	1.1	i	4%	2	3	1.4
O=C(O)c1ccc(CSc2nnc(COc3ccc(Cl)cc3Cl)o2)cc1	1.1	i	4%	8	4	1.1
COCCNC(=O)c1cc2c(=O)n3cccc(C)c3nc2n1C	1.1	/	4%	4	4	2.1*
CC(C)Oc1ccc(-c2cc(=O)[nH]c(=O)[nH]2)cc1	1	i	3%	7	2	1.1
NC(=O)c1cc2ccc(O)cc2oc1=NCc1ccccc1	1	/	10%	0	19	4.6*
